Results reported in PubChem BioAssay AID1159580 (chemical genetic matrix, 2015).
Screen size: about 5,500 compounds; about 2,000 (36%) were called active. Another 18% or so got no clear call; they are omitted. Cut-off read from the data, not from the text of the source: active = normalized growth mostly below about 0.91 (no sharp cut-off); inconclusive = no clear call, values can overlap the other calls; inactive = mostly above about 0.92. The list shows a part of the results.

Experiment: chemical genetic growth profiling, strain panel (AID 1159580);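 note: tested at 20 µM; growth read once vehicle control cultures reached saturation at 30 °C; 1 = growth at the plate median or of vehicle wells; lower values mean less growth of the strain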
Conditions: S. cerevisiae deletion strains, growth OD

Measured: normalized growth

CCn1cnc2c(Nc3cccc(Cl)c3)nc(N[C@@H]3CCCC[C@@H]3N)nc21
inactive: locus YAL013W, strain DEP1, stronger effect = lower value 0.985 | locus YAL040C, strain CLN3, stronger effect = lower value 1.02 | locus YCL061C, strain MRC1 (second series), stronger effect = lower value 0.998 | locus YDR363W, strain ESC2, stronger effect = lower value 0.993 | locus YER002W, strain NOP16, stronger effect = lower value 1.03 | locus YGR078C, strain PAC10, stronger effect = lower value 1.01 | locus YGR229C, strain SMI1, stronger effect = lower value 0.993 | locus YMR263W, strain SAP30, stronger effect = lower value 1 | locus YNL175C, strain NOP13, stronger effect = lower value 1.08 | locus YNL224C, strain SQS1, stronger effect = lower value 1.04 | locus YOR083W, strain WHI5 (second series), stronger effect = lower value 0.991 | locus YPL241C, strain CIN2, stronger effect = lower value 1.01
